# PubChem BioAssay (NCI)
# This is part of a sample that, as a whole, favours compounds with a hit. Of some 79,000 tested, about 15% had one in any assay. Unmarked numbers belong to inactive results. Active and inactive are the calls of the source. Cut-off read from the data, not from the text of the source: active = growth inhibition above about 70%; inactive = the rest. Where a SMILES comes first, the peptide text is derived from it. The star is where a group is joined. OtBu = CC(C)(C)O*
# How the values were obtained:
# [1] = NCI Yeast Anticancer Drug Screen. Data for the rad50 strain (AID 155);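 note: 0% = growth of vehicle-only cultures of the same strain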; details: S. cerevisiae rad50 strain growth inhibition; at 50.0 µM; hits give high values
# Method in brief: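 Inhibition values express reduced yeast growth in compound-treated cultures relative to vehicle-treated controls.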
# [2] = NCI Yeast Anticancer Drug Screen. Data for the mec2-1 strain (AID 157); details: S. cerevisiae mec2-1 strain, at 50.0 µM, hits give high values
# Method in brief: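 Using mec2-1 yeast: add compound, measure growth, express inhibition versus vehicle-treated cultures.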
# [3] = NCI Yeast Anticancer Drug Screen. Data for the sgs1 mgt1 strain (AID 161);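 note: 0% = growth of cultures given vehicle only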; details: S. cerevisiae sgs1 mgt1 strain, at 50.0 µM, hits give high values
# Method in brief: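 This yeast growth screen uses a strain with defined DNA-repair lesions; compound-treated growth is compared with vehicle-treated growth.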
# [4] = NCI Yeast Anticancer Drug Screen. Data for the cln2 rad14 strain (AID 165);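 note: 0% = growth equal to vehicle treated cultures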; details: S. cerevisiae cln2 rad14 strain, at 50.0 µM, hits give high values
# Method in brief: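 Yeast strain cln2 rad14, bearing defects in cell cycle control and DNA repair, serves as the test system; values reflect growth inhibition compared with vehicle.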
# [5] = NCI Yeast Anticancer Drug Screen. Data for the bub3 strain (AID 167); details: S. cerevisiae bub3 mutant strain, at 50.0 µM, hits give high values
# Method in brief: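 Steps: expose the mutant yeast strain to compound; grow alongside vehicle-treated cultures; measure growth; express inhibition against the vehicle cultures.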
# [6] = NCI Yeast Anticancer Drug Screen. Data for the mlh1 rad18 strain (AID 175); details: S. cerevisiae mlh1 rad18 strain growth inhibition; at 50.0 µM; hits give high values
# Method in brief: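 Steps: expose repair-defective yeast to compound; measure growth; express inhibition against vehicle-treated controls.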
Compound,growth inhibition [1] [%],growth inhibition [2] [%],growth inhibition [3] [%],growth inhibition [4] [%],growth inhibition [5] [%],growth inhibition [6]
O=C(c1ccccc1)c1ccccc1NCC(O)COc1cccc2ccccc12 (stereo not given),-7.5,-19.9,-21.9,-13.8,5.55,-4.2%
O=C(Cc1ccccc1)NN1C(=O)/C(=C\c2ccccc2O)SC1=Nc1ccccc1,1.15,-6.3,31.4,13.5,-6.95,7.25%
COc1ccc(C(=O)/C=C/c2ccc(OCC(=O)O)cc2)cc1,22.6,12.3,18.1,21.8,-5.75,42.8%
CC(C)CC(NC(=O)C1CCCN1)C(=O)NC(CC(C)C)C(=O)OC(C)(C)C (stereo not drawn) (H-Pro-Leu-Leu-OtBu; configuration not given here),30.2,26.6,29.1,19,-4.15,30.9%
CCCCCCCCCCCCSC(=O)Nc1ccc(C(=O)OCC)cc1,24.9,3.3,12.7,-39.2,-2.55,20.9%
CN(C)CCCN1C=CC(=C2C(=O)c3ccccc3C2=O)C=C1,3.1,20.8,10.3,34.9,8.5,-0.95%
NNC(=O)CSCC(=O)NN,-1.9,-2.05,-3.25,-9.75,1.2,-5.35%
COc1ccccc1/C=N/N1C(=O)C2C3C=CC(O3)C2C1=O (stereo not given),2.35,9.8,0.1,0.15,3.45,14.5%
c1cncc([O][Ge]([O]c2cccnc2)([O]c2cccnc2)[O]c2cccnc2)c1,8.6,15.8,31,24.1,3,35.8%
O=C(O)CCc1ccc2c(c1)OCO2,-2.1,-24.1,-5.85,-5.4,-34.1,-11.4%
O=c1c2c(oc3cc(OCC4CO4)ccc13)CCC2 (stereo not given),-0.4,-7.7,-28.2,-24.9,-9.05,-21.4%
Clc1ccc(CSc2cnnc(SCc3ccc(Cl)c(Cl)c3)c2SCc2ccc(Cl)c(Cl)c2)cc1Cl,1.2,5.15,3.9,-5.9,-0.8,17.1%
NCCNC(=O)Cc1cccc2ccccc12,-21.1,-48,-5.15,3.6,-36.5,-3.05%
CC(O)C(C)(C)O (stereo not given),12.3,-8.85,15.6,-13.4,16.1,4.15%
CC(=O)Nc1ccc(S(=O)(=O)NC(=O)NCCC(C)C)cc1,1.95,2.45,9.8,-20.2,8.6,7.85%
Cc1c(Cl)ccc2c1NC(=O)C2(O)C1Cc2ccccc2C1=O (stereo not given),44.5,21.1,37.5,34,15.1,28%
CCC(Cc1ccccc1)OC(=O)c1ccccc1C(=O)O (stereo not given),-16.2,-10.8,8,-43.3,-6.85,1.9%
O=C(CCN(CCC(=O)c1ccccc1)CCC(=O)c1ccccc1)c1ccccc1,22.2,11.8,-5.05,-31.3,0.9,26.9%
CSc1c(C)c(C)nn1-c1ccccc1,-8.35,-7.6,9.45,-1.4,1.35,-5.75%
COc1ccc(N=Cc2c(O)c(O)c(C(C)C)c3cc(C)c(-c4c(C)cc5c(C(C)C)c(O)c(O)c(C=Nc6ccc(OC)cc6)c5c4O)c(O)c23)cc1,2.2,1.75,-12.2,-18.4,-5.75,-6.2%

Compound,growth inhibition [1] [%],growth inhibition [2] [%],growth inhibition [3] [%],growth inhibition [4] [%],growth inhibition [5] [%],growth inhibition [6]
Cc1cc(=O)c2c([nH]1)c1c(c3[nH]c(C)cc(=O)c32)Oc2ccccc2O1,65.2,5,-2.95,-10.6,-5.55,27.9%
Cc1cc(C)c(CSc2cc(N)nc(N)c2N)c(C)c1,15.4,9.3,1.25,5.9,6.9,48.2%
CC([O-])=C1C(=O)c2ccccc2C1=O.CC([O-])=C1C(=O)c2ccccc2C1=O.CC[O-].CC[O-].[Ti+4],19.4,27.6,55.4,29,37.8,36.5%
CC1=NC2(CCCCC2)N(Cl)C(=O)C1SC#N (stereo not given),-45.2,-72.3,-23.8,-27.6,-13.8,-27.4%
NC1C([O-])OC(CO)C(O)C1O.O=C1OC(C(O)CO)C([O-])=C1[OH2+].[Cu+2] (stereo not given),-0.4,-0.15,-19.6,-8.25,-1.55,-12.8%
CCC(C)C(N=C1N=CNC2=NC=NC12)C(=O)O (stereo not given),0.45,-27.8,-2.6,6.5,-10.6,-4.1%
COc1ccc2c(c1)C1(C)CCCC(C)(CO)C1CC2 (stereo not given),37,-0.3,20.2,3.95,1.4,-10.8%
N#C/C(C(=N)c1ccccc1)=C1\SS/C(=C(\C#N)C(=N)c2ccccc2)S1,7.2,2.35,7.6,23.7,3.7,-4.45%
N#CCCn1nc(SC2CCCCC2)c(=O)[nH]c1=O,-4.05,1.95,2.45,32.3,4.75,4.3%
Nc1c(S(=O)(=O)O)ccc2c1C(=O)c1ccccc1C2=O,27.9,24.2,34,6.5,49.1,16.4%
CCCCCCCCCCCCOc1ccc(C(C)(C)C)cc1,-12.2,-12.8,-22.1,7.85,-36.8,-11.7%
CC(C)NP(=O)(OC1CC(C)(C)N(O)C(C)(C)C1)OC1CC(C)(C)N(O)C(C)(C)C1,26.1,18.6,13.4,-16.3,2,5.65%
CCCCOC(=O)NC(=O)c1cc2ccc(N(CC)CC)cc2oc1=O,-10.5,3.5,8.7,3.4,5.4,4.2%
FS(F)(F)(F)(F)c1cccc(NC(=S)SCc2ccc(Cl)cc2)c1,43.6,24.8,39.8,32.4,6.8,30.1%
O=C1OC2CC3CC2C1C3C(=O)N1CCCCC1 (stereo not given),11.5,-1.6,-8.15,-33,-9.65,-5.4%
CN(C)C(=S)S(=O)(=O)c1ccc([N+](=O)[O-])cc1,26.8,14.7,23.6,-7.4,31.6,92.3% (active)
CN(C)c1ccc(C=C(C(=O)c2ccccc2)C(=O)c2ccccc2)cc1,9.45,1.9,0.75,8.6,20.1,37%
COc1cc(C(=O)O)c(Cc2ccccc2)c(OC)c1O,9.8,5.95,1.05,5.6,9.05,-3.2%
Cc1c(C(=O)CC(=O)C(=O)Nc2cccc(C(F)(F)F)c2)[n+](=O)c2ccccc2n1[O-],45.8,43.1,28.6,14.2,38.4,31.6%
COc1ccccc1Nc1n[nH]c(=S)s1,11.5,-5.9,58.5,16.9,14.1,5.05%
